Laboratory results as given in the supplement of paper PMC6805474.

Key:
[1] = tested on: Schistosoma mansoni schistosomula (NMRI); test: phenotypic severity score (0-4); higher = more antischistosomal effect, active = 2 or more; settings: 10 µM
[2] = tested on: Schistosoma mansoni schistosomula (Liberian); test: drug effect (1 - score/DMSO control score) (fraction); higher = more antischistosomal effect, active = 0.5 or more; extreme values may be limits of the assay; settings: 10 µM
Summary of the method: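 Liberian-strain Schistosoma mansoni schistosomula, mechanically transformed from cercariae and pre-incubated at least 12 h, were exposed in duplicate (50 per well, flat-bottom 96-well plates) to 10 µM compound in Medium 199 with 5% FCS at 37 °C, 5% CO2, with 0.1% DMSO control wells. Wells were scored visually (10×) at 24, 48 and 72 h on a quarter-point scale from 3 (normal) to 0 (dead). Drug effect was derived from the mean test-well score relative to the mean DMSO-control score. Negative values were set to zero, and plates were valid only if control wells averaged at least 2.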
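Throughout, for phenotypic severity score (0-4): visual microscopic scoring of shape, motility and density changes versus 0.5% DMSO solvent controls, one point per descriptor, degeneracy or death scored 4, mean of duplicate wells.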

CS(=O)(=O)Cc1nc2ccccc2oc1=O
inactive: phenotypic severity score ([1]; 24 h) 0 | phenotypic severity score ([1]; 48 h) 0 | phenotypic severity score ([1]; 72 h) 0 | drug effect ([2]; 24 h) 0.182 | drug effect ([2]; 48 h) 0.45 | drug effect ([2]; 72 h) 0.455

COc1cccc(-c2cc3c(Nc4cccnc4)nccc3[nH]2)c1
inactive: phenotypic severity score ([1]; 24 h) 0 | phenotypic severity score ([1]; 48 h) 0 | phenotypic severity score ([1]; 72 h) 0 | drug effect ([2]; 24 h) 0.1 | drug effect ([2]; 48 h) 0.135 | drug effect ([2]; 72 h) 0.152

O=C(c1cc2ccccc2o1)N1CCN(Cc2ccc3c(c2)OCO3)CC1
inactive: phenotypic severity score ([1]; 24 h) 0 | phenotypic severity score ([1]; 48 h) 0 | phenotypic severity score ([1]; 72 h) 0 | drug effect ([2]; 24 h) 0.182 | drug effect ([2]; 48 h) 0.15 | drug effect ([2]; 72 h) 0.236

Nc1ncnc2c1ncn2[C@@H]1O[C@H](COS(=O)(=O)NC(=O)c2ccccc2O)[C@@H](O)[C@H]1O
inactive: phenotypic severity score ([1]; 24 h) 0 | phenotypic severity score ([1]; 48 h) 0 | phenotypic severity score ([1]; 72 h) 0 | drug effect ([2]; 24 h) 0.1 | drug effect ([2]; 48 h) 0.111 | drug effect ([2]; 72 h) 0.125

CCOC(=O)c1c(NC(=O)c2c(F)c(F)c(F)c(F)c2F)sc(C(N)=O)c1C
active: phenotypic severity score ([1]; 24 h) 4 | phenotypic severity score ([1]; 48 h) 4 | phenotypic severity score ([1]; 72 h) 4 | drug effect ([2]; 24 h) 1 | drug effect ([2]; 48 h) 1 | drug effect ([2]; 72 h) 1

CC(C(=O)Nc1ccc2oc(-c3ccncc3)nc2c1)c1ccccc1 (configuration not stated)
inactive: phenotypic severity score ([1]; 24 h) 1 | phenotypic severity score ([1]; 48 h) 0 | phenotypic severity score ([1]; 72 h) 0 | drug effect ([2]; 24 h) 0.182 | drug effect ([2]; 48 h) 0.35 | drug effect ([2]; 72 h) 0.345

O=C(Nc1cccnc1)c1c(O)c2cccc3c2n(c1=O)CC3
inactive: phenotypic severity score ([1]; 24 h) 0 | phenotypic severity score ([1]; 48 h) 0 | phenotypic severity score ([1]; 72 h) 0 | drug effect ([2]; 24 h) 0.182 | drug effect ([2]; 48 h) 0.2 | drug effect ([2]; 72 h) 0.0727

CO[C@@H](C(=O)N1Cc2[nH]nc(NC(=O)c3ccc(N4CCN(C)CC4)cc3)c2C1)c1ccccc1
inactive: phenotypic severity score ([1]; 24 h) 0 | phenotypic severity score ([1]; 48 h) 0 | phenotypic severity score ([1]; 72 h) 0 | drug effect ([2]; 24 h) 0.15 | drug effect ([2]; 48 h) 0.243 | drug effect ([2]; 72 h) 0.278

COc1cccc(-n2nnnc2S(=O)(=O)Cc2ccccc2)c1
active: phenotypic severity score ([1]; 24 h) 4 | phenotypic severity score ([1]; 48 h) 4 | phenotypic severity score ([1]; 72 h) 4 | drug effect ([2]; 24 h) 1 | drug effect ([2]; 48 h) 1 | drug effect ([2]; 72 h) 1

Cn1ncc2c(N3CCOCC3)nc(NCCc3c[nH]c4ccccc34)nc21
inactive: drug effect ([2]; 24 h) 0.45
active: phenotypic severity score ([1]; 24 h) 4 | phenotypic severity score ([1]; 48 h) 4 | phenotypic severity score ([1]; 72 h) 4 | drug effect ([2]; 48 h) 0.676 | drug effect ([2]; 72 h) 0.944

CC(C)c1ncc(-c2ccncc2)c([C@H]2CC[C@H](CNC(=O)c3cccnc3)CC2)n1
inactive: phenotypic severity score ([1]; 24 h) 0 | phenotypic severity score ([1]; 48 h) 0 | phenotypic severity score ([1]; 72 h) 0 | drug effect ([2]; 24 h) 0.05 | drug effect ([2]; 48 h) 0.0811 | drug effect ([2]; 72 h) 0.111

CC[C@H](CO)NCCN[C@H](CC)CO
inactive: phenotypic severity score ([1]; 24 h) 0 | phenotypic severity score ([1]; 48 h) 0 | phenotypic severity score ([1]; 72 h) 0 | drug effect ([2]; 24 h) 0.15 | drug effect ([2]; 48 h) 0.135 | drug effect ([2]; 72 h) 0.278

Nc1ncnc2c1c(-c1cnc3ccccc3c1)nn2CC1CCNCC1
active: drug effect ([2]; 72 h) 0.5
inactive: phenotypic severity score ([1]; 24 h) 0 | phenotypic severity score ([1]; 48 h) 0 | phenotypic severity score ([1]; 72 h) 0 | drug effect ([2]; 24 h) 0.2 | drug effect ([2]; 48 h) 0.278

Cc1ccc(Oc2ccc(NC(=O)CNc3ccccc3N3CCCC3=O)cc2)cc1
active: phenotypic severity score ([1]; 24 h) 2 | phenotypic severity score ([1]; 48 h) 2 | drug effect ([2]; 72 h) 0.556
inactive: phenotypic severity score ([1]; 72 h) 0 | drug effect ([2]; 24 h) 0.2 | drug effect ([2]; 48 h) 0.333

CCc1cc(=O)n(C)c(SC(C)C(=O)Nc2ccc(F)cc2)n1 (configuration not stated)
inactive: phenotypic severity score ([1]; 24 h) 0 | phenotypic severity score ([1]; 48 h) 0 | phenotypic severity score ([1]; 72 h) 1 | drug effect ([2]; 24 h) 0.135 | drug effect ([2]; 48 h) 0.111 | drug effect ([2]; 72 h) < 0

CCCn1c(NC(=O)c2ccc3ccccc3n2)nc2ccccc21
inactive: phenotypic severity score ([1]; 24 h) 1 | phenotypic severity score ([1]; 48 h) 0 | phenotypic severity score ([1]; 72 h) 0 | drug effect ([2]; 24 h) 0.2 | drug effect ([2]; 48 h) 0.278 | drug effect ([2]; 72 h) 0.312

O=C(NCc1nnc2n1CCCCC2)c1ccc(-c2ccc(F)cc2)o1
inactive: phenotypic severity score ([1]; 24 h) 1 | phenotypic severity score ([1]; 48 h) 0 | phenotypic severity score ([1]; 72 h) 0 | drug effect ([2]; 24 h) 0.136 | drug effect ([2]; 48 h) 0.15 | drug effect ([2]; 72 h) 0.182

COC(=O)c1ccc(F)cc1NS(=O)(=O)c1cccc(-c2cnn(Cc3ccccc3)c2)c1
inactive: phenotypic severity score ([1]; 24 h) 1 | phenotypic severity score ([1]; 48 h) 1 | phenotypic severity score ([1]; 72 h) 1 | drug effect ([2]; 24 h) 0.409 | drug effect ([2]; 48 h) 0.45 | drug effect ([2]; 72 h) 0.455

COc1cc(NC(C)CCCN)c2ncccc2c1 (configuration not stated)
inactive: phenotypic severity score ([1]; 24 h) 0 | phenotypic severity score ([1]; 48 h) 0 | phenotypic severity score ([1]; 72 h) 0 | drug effect ([2]; 24 h) < 0 | drug effect ([2]; 48 h) 0.135 | drug effect ([2]; 72 h) 0.333

CNC(=O)c1cc(S(=O)(=O)N2CCN(c3ccccn3)CC2)cs1
inactive: phenotypic severity score ([1]; 24 h) 0 | phenotypic severity score ([1]; 48 h) 0 | phenotypic severity score ([1]; 72 h) 0 | drug effect ([2]; 24 h) 0.1 | drug effect ([2]; 48 h) 0.135 | drug effect ([2]; 72 h) 0.111

CNC(=O)c1nn(C)c2c1C(C)(C)Cc1cnc(Nc3ccc(N4CCN(C)CC4)cc3)nc1-2
inactive: drug effect ([2]; 24 h) 0.364
active: phenotypic severity score ([1]; 24 h) 3 | phenotypic severity score ([1]; 48 h) 4 | phenotypic severity score ([1]; 72 h) 4 | drug effect ([2]; 48 h) 0.8 | drug effect ([2]; 72 h) 0.891

O=C(NCCN1CCCC1)c1cc(NCCCCN2CCC(F)(F)CC2)nc2ccc(Cl)cc12
active: phenotypic severity score ([1]; 24 h) 2 | phenotypic severity score ([1]; 48 h) 4 | phenotypic severity score ([1]; 72 h) 4 | drug effect ([2]; 72 h) 0.562
inactive: drug effect ([2]; 24 h) 0.3 | drug effect ([2]; 48 h) 0.389
